We go through 30 compounds from ChEMBL document CHEMBL3988442, “University of Dundee, Small-Polar-MMV Screening Library” (2021).

SMILES strings stand for the structures. Out of some 48,000 compounds screened, about 13,000 (27%) showed an effect of 50% or more. Some of the results follow.

The assay relates to Wolbachia pipientis. As to the kind of experiment: Anti-Wolbachia Cell-Based Screen. The assay is classed as functional. Also on record: scale not given: in the data most compounds retested in dose-response had high values. Conditions: 5 µM.
For the compound `Cc1cnc(NC2CCc3c(ccc(=O)n3CC3CC3)C2)nc1` (stereo not given), the “Percent Effect” value is on record as -5.786%.
For `CSCCN(C)Cc1ccc(F)cc1C#N` the value was -7.692%.
Regarding `CCCNc1nc(CS(=O)(=O)c2ccccc2)cs1`, the “Percent Effect” value is on record as -6.524%.
As to `CN1CCCC2(CCN(c3cccc(C#N)n3)C2)C1=O` (stereo not given), the “Percent Effect” value is reported as 8.303%.
With `Cn1ncnc1-c1ccnc(NCc2ccncc2)n1`, the “Percent Effect” value is given as 2.269%.
Consider `COc1ccccc1CC(=O)N1CCCC(c2nccn2CC(N)=O)C1` (stereo not given), for which the “Percent Effect” value is listed as 0.4607%.
The value for `N#Cc1cccnc1Nc1ccc(N2CCC(C(N)=O)CC2)cc1` was -22.12%; that for `CC(C)[C@H]1CN(c2ccnc(N)n2)C[C@@H]1NC(=O)C1(C#N)CCOCC1` was 89.33%; that for `CC(C)(C)CC(=O)NCC(=O)NCC(O)c1ccc2ccccc2c1` (stereo not given) was 2.35%.
With `CN1C(=O)CC(C(=O)O)C12CCN(Cc1ccc(F)c(Cl)c1)CC2` (stereo not given), the “Percent Effect” value is recorded as 19.25%.
The value for `CC(c1nc(C(C)(C)C)no1)N1CCN(c2ccc(C#N)cn2)CC1` (stereo not given) was 105.6%.
In the case of `CS(=O)(=O)CC(=O)N1C[C@@H]2COC[C@]2(c2nnc(C3CC3)o2)C1`, the “Percent Effect” value is recorded as -25.79%.
For `CCc1c(C)sc(NC(=O)CN2CCOCC2)c1C(=O)OC` the value was 123.3%.
For `O=C(O)c1cccc(CC2CCN(c3ncccn3)CC2)c1` the value was -1.664%; for `Cc1ccoc1C(=O)N1CC[C@H]2OCC[C@@]2(COCc2ccncc2)C1`, -2.681%; for `O=C(CC1CCCCC1)N1C[C@H]2CC[C@@H]1CN(Cc1cccnc1)C2`, -16.08%.
The value for `Cc1ccc(-c2ccnc(N(C)CC3CCCO3)n2)c(C)n1` (stereo not given) was 111.2%; that for `CC(NC(=O)Nc1cc(F)ccc1N1CCCCC1)c1nncn1C` (stereo not given) was -5.475%.
As for `Cc1nc(CN2C(=O)COC3(CCN(C)CC3)C2C)cs1.O=C(O)C(F)(F)F` (stereo not given), the “Percent Effect” value amounted to 127.2%.
For `Cn1cnc(S(=O)(=O)NCCN2CCCCCC2)c1Cl` the value was 104.3%.
For `CC(C)CN1CCCC1c1ccc(C(=O)Nc2cccnc2)s1` (stereo not given) the value was 20.92%; for `CCn1ccc(C(=O)N2CCCN(Cc3ccccc3F)CC2)cc1=O`, -3.557%.
Consider `COc1cccc(N2CC3(CCN(c4cc(OC)ncn4)C3)CC2=O)c1` (stereo not given), for which the “Percent Effect” value was -36.15%.
For `C[C@@H]1CN(C(=O)c2nc3sccn3c2-c2ncc[nH]2)C[C@H](C)O1` the value was 88.09%; for `C=Cc1ccc(C(=O)N2CCCC(Nc3ccc(OC)cc3)C2)cc1` (stereo not given), 13.35%; for `CCNC(=O)CN(CC)C(=O)c1cc(-c2cccc(Cl)c2)no1`, -7.468%.
The value for `CNC(=O)c1cc(NC(=O)NC(C)CCc2cccn2C)ccc1F` (stereo not given) was 0.1416%.
On to `CC(O)CN1CCN(Cc2coc(-c3ccccc3Cl)n2)CC1` (stereo not given), for which the “Percent Effect” value is given as 6.495%.
With `CCc1noc(CN2CCN(C(=O)c3ccccn3)CC2)n1`, the “Percent Effect” value amounted to -5.851%.
For `COc1ccccc1CC1CCCN(CC(N)=O)C1` (stereo not given) the value was -5.386%.
